Assay [1] is described as follows: qHTS assay to identify small molecule antagonists of the estrogen receptor alpha (ER-alpha) signaling pathway using the BG1 cell line in the presence of 0.1 nM 17-beta-estradiol - cell viability counter screen (AID 1259241). Note: nearly all actives have a fitted effect of over 40% in size. The method, boiled down:
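VM7Luc4E2 cells (endogenous ER-alpha, 4×ERE-luciferase), hormone-starved 5 days in charcoal-stripped FBS, were treated with compounds plus 0.1 nM 17beta-estradiol for 22 hr at 37C; viability read in same wells as CellTiter-Fluor live-cell protease fluorescence.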

Assay [2] is described as follows: qHTS assay to identify small molecule antagonists of the androgen receptor (AR) signaling pathway using the MDA cell line in the presence of 0.5 nM R1881 - cell viability counter screen (AID 1259242). Note: nearly all actives have a fitted effect of over 45% in size. Note: potency is the fitted concentration of half-maximal effect. The method, boiled down:
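MDA-kb2 cells (human breast carcinoma, stably carrying MMTV-luciferase reporter) were exposed to compounds with 0.5 nM R1881 (final) for 16 hr at 37C, 0% CO2; viability then read as live-cell protease fluorescence (CellTiter-Fluor, 30 min) in the same wells.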
A general note: In qHTS, concentration-response curves come from the screen itself.

The nature of assay [3]: qHTS assay to identify small molecule HDAC inhibitors (AID 1259364). Note: nearly all actives have a fitted effect of over 45% in size. Note: potency is the fitted concentration of half-maximal effect. The method, boiled down: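 Wild-type HCT-116 cells were plated overnight, exposed to compounds for 2 h at 37 °C, then given HDAC-Glo class I/II luminogenic reagent for 30 min at room temperature before luminescence was read.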
The nature of assay [4]: qHTS assay to identify small molecule HDAC inhibitors - cell viability counter screen (AID 1259365). Note: series mostly up to about 92 µM; nearly all actives have a fitted effect of over 50% in size. The procedure, abridged:
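Wild-type HCT-116 cells were seeded at 1,500 per well, incubated overnight at 37 C, then exposed to compounds in DMSO for 2hr. Viability was read by CellTiter-Glo luminescence after 30min at room temperature.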

Assay [5] can be described thus: qHTS assay to identify small molecule agonists of the sonic hedgehog signaling (Shh) pathway - cell viability counter screen (AID 1259366). Note: nearly all actives have a fitted effect of over 50% in size. Note: potency is the fitted concentration of half-maximal effect. The procedure, abridged: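 NIH/3T3-derived 3T3 Gli1-Luc cells (stable Gli1-responsive firefly luciferase reporter) were seeded, rested 4 hr at 37 C/5% CO2, then exposed to compounds in DMSO for 24 hr; viability was read by CellTiter-Fluor fluorescence in the same wells.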

A short description of assay [6]: qHTS assay to identify small molecule antagonists of the sonic hedgehog signaling (Shh) pathway - cell viability counter screen (AID 1259367). Note: nearly all actives have a fitted effect of over 55% in size. Note: potency is the fitted concentration of half-maximal effect. The method, boiled down:
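Using CellTiter-Fluor, viability of Gli1-Luc reporter 3T3 cells is read by fluorescence in the wells used for the Shh luciferase assay. Treatment lasts 23 hr with conditioned medium, then reagent 1 hr at 37C.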

A short description of assay [7]: qHTS assay to identify small molecule agonists of the sonic hedgehog signaling (Shh) pathway (AID 1259368; calls by dose curve; note: series mostly up to about 92 µM; nearly all actives have a fitted effect of over 15% in size). The method, boiled down: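 NIH/3T3-derived 3T3Gli1-Luc cells carrying a stably integrated Gli1 response element–firefly luciferase reporter were plated, left 4 hr at 37 C, then given compounds in DMSO for 24 hr. Luminescence was read 30 min after adding luciferase reagent.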

Assay [8] addresses Estrogen receptor (Homo sapiens) (UniProt P03372). As to the kind of experiment: qHTS assay to identify small molecule antagonists of the estrogen receptor alpha (ER-alpha) signaling pathway using the BG1 cell line in the presence of 0.1 nM 17-beta-estradiol (AID 1259244). Note: nearly all actives have a fitted effect of over 50% in size. The method, boiled down:
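VM7Luc4E2 cells (endogenous full-length ER-alpha, stable 4xERE-luciferase) were grown 5 days in phenol red-free medium with charcoal-stripped FBS, then exposed 22 h at 37C to compounds plus 0.1 nM (final) 17beta-estradiol; ONE-Glo luminescence read-out.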

Assay [9] can be described thus: qHTS assay to identify small molecule phospholipidosis (PLD) inducers (AID 1259344; active = well fitted curve in the direction sought with a large enough effect; an effect the other way counts as inactive or inconclusive). The procedure, abridged: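 Fluorescent phospholipid staining (LipidTOX Red) measured by automated microscopy in fixed HepG2 cells after 24 h treatment; nuclei counterstained with Hoechst 33342; amiodarone as reference inducer.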

Results on 25 molecules are retold here after PubChem BioAssay (Tox21).

Where “and” joins values, the source holds several entries; their conditions need not be identical. Equal entries are not always repeated. Values without a mark were called inactive. Records with an inconclusive call do not appear. Calls of active or inactive are those of the source. Unless noted, calls come from the whole dose curve; as a rule, active = well fitted curve in the direction sought with a large enough effect in the repeat runs; inconclusive = weak or mixed curves; inactive = no such curve, though single readings can be large; an effect the other way counts as inactive or inconclusive.

Sequence of Estrogen receptor (Homo sapiens) (P03372 whole entry, looked up): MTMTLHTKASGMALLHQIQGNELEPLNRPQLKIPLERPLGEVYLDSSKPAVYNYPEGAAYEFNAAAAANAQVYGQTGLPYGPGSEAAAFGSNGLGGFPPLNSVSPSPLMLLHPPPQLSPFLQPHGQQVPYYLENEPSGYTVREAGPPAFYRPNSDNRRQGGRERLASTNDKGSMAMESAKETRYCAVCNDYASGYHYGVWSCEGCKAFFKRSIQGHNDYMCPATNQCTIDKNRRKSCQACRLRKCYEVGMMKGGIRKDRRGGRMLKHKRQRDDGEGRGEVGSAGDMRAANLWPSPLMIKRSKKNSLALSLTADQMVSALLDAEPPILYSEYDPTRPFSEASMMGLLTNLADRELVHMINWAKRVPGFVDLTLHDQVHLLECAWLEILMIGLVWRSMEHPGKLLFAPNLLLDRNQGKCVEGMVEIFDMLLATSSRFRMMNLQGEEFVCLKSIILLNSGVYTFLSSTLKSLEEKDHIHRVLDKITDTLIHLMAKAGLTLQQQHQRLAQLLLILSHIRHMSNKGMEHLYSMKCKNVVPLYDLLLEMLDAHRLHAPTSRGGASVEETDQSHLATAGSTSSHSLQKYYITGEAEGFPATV

As to `O=C1CCCCCCCCCCOCCCCO1`, the Potency entry in assay [1], in [2], in [3], in assay [4], in assay [5] and in assay [6] was “inactive” in each case. In assay [7], the Potency entry is “inactive”.
In the case of `Brc1cc(Br)c(Oc2cc(Br)c(Br)cc2Br)cc1Br`, the Potency entry in [1], in [2], in [3], in assay [4], in assay [5] and in assay [6] was “inactive” each time. Moreover, in assay [7], the Potency result is “inactive”.
Take `CC(C)C(O)(c1ccc(OC(F)(F)F)cc1)c1cncnc1` (configuration not stated): the Potency result in [1], in assay [2], in [3], in [4], in assay [5] and in [6] was “inactive” in each case. The Potency entry in assay [7] was “inactive”.
With `CCCCCCCCC(CCCCCC)C(=O)O` (configuration not stated), the Potency result in assay [1], in assay [2], in assay [3], in [4], in assay [5] and in assay [6] was “inactive” each time. The Potency entry in assay [7] was “inactive”.
On to `N#[N+]c1ccc2c(S(=O)(=O)[O-])cccc2c1O`, for which the Potency result in [1], in assay [2], in [8], in assay [4], in assay [6] and in assay [7] was “inactive” in each case.
With `CCCCCCCCCCCCCCN(CCO)CCO`, the Potency entry in [1], in assay [3], in assay [4], in assay [6] and in assay [7] was “inactive” in each case. Moreover, the Potency in assay [2] is 48.6 µM (active); in assay [5], 61.1 µM (active).
As to `CN1C(=O)c2ccccc2C1=O`, the Potency entry in [1], in assay [2], in assay [9], in [3], in assay [4] and in [5] was “inactive” throughout. In addition, the Potency result in [7] is “inactive”.
`C=CC(=O)OCC1CC2CC1C1CCC(COC(=O)C=C)C21` (configuration not stated): the Potency result in assay [1], in assay [2], in [3], in [4] and in assay [7] was “inactive” throughout.
On to `Cc1ccc(OC(=O)c2ccccc2O)cc1`, for which the Potency entry in assay [1], in assay [2], in assay [4], in assay [5], in assay [6] and in assay [7] was “inactive” each time. Besides, the Potency in [3] is 15.4 µM (active).
Take `CC1(C)[C@@H](OC(=O)CCC(=O)O)CC[C@]2(C)[C@H]3C(=O)C=C4[C@@H]5C[C@@](C)(C(=O)O)CC[C@]5(C)CC[C@@]4(C)[C@]3(C)CC[C@@H]12`: the Potency result in assay [1], in assay [2], in assay [9], in [3], in [4] and in [5] was “inactive” throughout. For the same molecule, the Potency result in assay [6] and in assay [7] was “inactive” throughout.
Take `CC(C)(C)CC(=O)OCC(=O)[C@@]1(O)CC[C@H]2[C@@H]3CCC4=CC(=O)C=C[C@]4(C)[C@H]3[C@@H](O)C[C@@]21C`: the Potency result in assay [1], in assay [2], in assay [8], in [4], in assay [6] and in assay [7] was “inactive” in each case.
Consider `O=C(Nc1cccc2c(=O)cc(-c3nn[nH]n3)oc12)c1ccc(OCCCCc2ccccc2)cc1`, for which the Potency result in assay [1], in [2], in assay [9], in assay [3], in assay [4] and in [5] was “inactive” each time. The Potency result in assay [6] and in assay [7] was “inactive” in each case.
With `CCC1CO1` (configuration not stated), the Potency entry in assay [1], in assay [2], in assay [3], in [4], in assay [5] and in [6] was “inactive” each time. For the same molecule, the Potency entry in assay [7] is “inactive”.
For the molecule `CCCCCC[C@@H](O)C/C=C\CCCCCCCC(=O)O`, the Potency entry in [1], in assay [2], in [9], in assay [3], in [4] and in assay [5] was “inactive” throughout. Besides, the Potency result in [6] and in assay [7] was “inactive” throughout.
On to `Cc1[nH]cnc1CN1CCc2c(c3ccccc3n2C)C1=O`, for which the Potency entry in assay [1], in assay [2], in assay [9], in assay [3], in assay [4] and in [5] was “inactive” each time. Further, the Potency entry in assay [6] and in assay [7] was “inactive” each time.
On to `CCCCCCCC/C=C\CCCCCCCCO`, for which the Potency result in assay [1], in [2], in assay [3], in assay [4], in assay [5] and in assay [6] was “inactive” each time. Further, in [7], the Potency result is “inactive”.
As to `CN(C(=O)CN(CCO)CC(=O)N(C)C(C)(C)Cc1ccccc1)C(C)(C)Cc1ccccc1`, the Potency result in assay [1], in assay [2], in [9], in [3], in assay [4] and in [7] was “inactive” each time.
With `CC(C)(O)c1ccc(CNC(=O)c2cccnc2Oc2ccc3nonc3c2)cc1`, the Potency result in [1], in assay [2], in assay [3], in assay [4], in assay [6] and in assay [7] was “inactive” in each case.
On to `CC(CCC(=O)O)C(=O)O` (configuration not stated), for which the Potency result in assay [1], in assay [2], in assay [3], in assay [4], in [5] and in assay [6] was “inactive” each time. Moreover, in assay [7], the Potency entry is “inactive”.
For `COc1ccccc1N1CCN(CC(O)COc2cccc3ccccc23)CC1` (configuration not stated), the Potency result in [1], in [2], in assay [9], in [3], in assay [4] and in [6] was “inactive” in each case. Moreover, in assay [7], the Potency result is “inactive”.
Turning to `Cc1ccc2c(Br)cc(Br)c(O)c2n1`, the Potency entry in assay [1], in assay [2], in [9], in assay [3], in assay [4] and in [6] was “inactive” throughout.
Regarding `CC[C@]1(O)C[C@H]2CN(CCc3c([nH]c4ccccc34)[C@@](C(=O)OC)(c3cc4c(cc3OC)N(C=O)[C@H]3[C@@](O)(C(=O)OC)[C@H](OC(C)=O)[C@]5(CC)C=CCN6CC[C@]43[C@@H]65)C2)C1`, the Potency result in assay [1], in [2], in [3], in assay [4] and in assay [7] was “inactive” each time.
On to `CCOC(=O)c1ccc(C#Cc2ccc3c(c2)C(C)(C)CCS3)nc1`, for which the Potency result in assay [1], in assay [2], in [9], in [3], in [4] and in assay [5] was “inactive” throughout. For the same molecule, the Potency entry in [6] and in [7] was “inactive” each time.
For `O=c1c(O)c(-c2ccc(O)cc2)oc2cc(O)cc(O)c12`, the Potency result in assay [1], in [2], in [4], in [5] and in assay [7] was “inactive” in each case. In addition, the Potency is 21.6 µM (active) and 16.4 µM (active) in [3]; 48.4 µM (active) in assay [6].
With `CO/N=C(/C(=O)N[C@@H]1C(=O)N2C(C(=O)O)=C(COC(N)=O)CS[C@H]12)c1ccco1`, the Potency entry in assay [1], in assay [2], in assay [9], in assay [3], in assay [4] and in assay [5] was “inactive” throughout. Moreover, the Potency result in assay [6] and in assay [7] was “inactive” each time.
